# Shiga toxin inh: A qHTS for Small Molecule Inhibitors of Shiga Toxin | Vero cells, Shiga toxin protein synthesis inhibition reporter | inhibition, % at 38.7 µM | actives 9.2% (n = 290,000) | AID 2315, 2010; in the data active means inhibition mostly above about 28%, no sharp cut-off; inactive means mostly below about 43%
# NS1 function inh: qHTS Assay for Inhibitors of Influenza NS1 Protein Function | AID 2326, 2010 | actives 0.4% (n = 270,000) | Potency, µM (titrated, usually from 46.1 µM); calls by dose curve; further: actives are rising curves; nearly all actives have a fitted effect of over 50% in size
#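 A cell-based growth assay was used: compounds that relieve NS1-induced slow growth of budding yeast raise OD600. Assay medium was yeast nitrogen base with ammonium sulphate and -URA supplement, pH 6.0, with 2% galactose.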
# Cycloheximide cs: Cycloheximide Counterscreen for Small Molecule Inhibitors of Shiga Toxin | cell reporter, cycloheximide protein synthesis inhibition counterscreen | max response, % | actives 12% (n = 300,000); in the data active means max response mostly above about 13%, no sharp cut-off; inactive means mostly below about 14%; further: read at 38.3 µM for the half of the compounds with a filed dose
# Pf growth 96h: Primary qHTS for delayed death inhibitors of the malarial parasite plastid, 96 hour incubation; actives 6.9% (n = 320,000); Potency, µM (titrated, usually from 28.7 µM), usual class: inhibitors; AID 504834, 2011; P. falciparum luciferase reporter growth, 96 h
#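 P. falciparum expressing integrated firefly luciferase grown in erythrocytes (2% hematocrit, 0.05% parasitemia final) with compounds for 96 hours at 37 C, 5% CO2. Growth inhibition read as loss of luminescence after adding luciferase detection reagent.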
# Pf growth 48h: Primary qHTS for delayed death inhibitors of the malarial parasite plastid, 48 hour incubation. P. falciparum luciferase growth in erythrocytes, 48 h. Potency, µM (series often up to 28.7 µM), actives largely listed as inhibitors. actives 5.9% (n = 310,000)
#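 Luciferase-expressing parasites in RBCs, 2% Hct / 0.1% parasitemia final; RPMI 1640 + 0.5% Albumax; 37 C, 5% CO2, one generation; luminescence read-out, lower signal = inhibition.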
# Sm TGR block: qHTS Assay for the Inhibitors of Schistosoma Mansoni Peroxiredoxins. Potency, µM (titrated, usually from 114 µM), usual class: inhibitors. actives 3% (n = 360,000). Schistosoma mansoni thioredoxin glutathione reductase (TGR), Q962Y6. AID 485364, 2010. purified TGR, DTNB reduction, TNB absorbance 405 nm; further: nearly all actives have a fitted effect of over 60% in size
#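 First, TGR (20 nM dispensed) and NADPH were mixed with compound. Second, a 15 min room-temperature incubation followed. Third, further NADPH and then DTNB were added to start the reaction. Finally, TNB absorbance was monitored kinetically.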
# A number is an active result; . = inactive; ? = inconclusive; / = not tested or not shown; [ ] = another dose, or the depositor's remark. Compounds with a hit are over-represented: about 21% of the library has one in this group of screens. Unless noted, the call rests on the fitted dose curve; in most records, active means well fitted curve in the direction sought with a large enough effect; inconclusive means small, poorly fitted or top-dose-only effect, or another doubt; inactive means no such curve, though single readings can be large; an effect the other way counts as inactive or inconclusive.
SMILES,Shiga toxin inh,NS1 function inh,Cycloheximide cs,Pf growth 96h,Pf growth 48h,Sm TGR block
COC(=O)c1ccc(S(=O)(=O)N2CCN(C(c3ccccc3)c3ccccc3)CC2)n1C,.,.,.,?,10µM,.
COc1ccc(CC(=O)Nc2nc(-c3cccnc3)cs2)cc1,.,.,.,.,.,.
O=C(CSc1ncc(-c2ccccc2)[nH]1)Nc1cccc(C(F)(F)F)c1,/,/,/,/,/,.
C#CCOCCOCCOCCNc1nc(N2CCN(C(=O)CCCCCCCCCCNC(=O)Cn3cc(C[C@@H](C)O)nn3)CC2)nc(N2CCN(C(=O)CCCCCCCCCCNC(=O)[C@@H]([C@H](C)O)n3cc(C)nn3)CC2)n1,/,/,/,0.0828µM,0.0738µM,.
COc1ccc(NC(=O)CSc2nc3ccccc3nc2N2CCOCC2)cc1,.,.,.,.,.,.
COc1ccc(CNC(=O)c2ccc3ccccc3n2)cc1,.,.,25.8,?,?,.
N#C/C(=C\N1CCNC1=S)C(=O)c1ccc2ccccc2c1,/,.,/,/,/,/
Cc1ccc2nc(-c3ccncc3)c(Nc3ccc(C(C)C)cc3)n2c1,/,/,/,/,/,.
COc1ccc(N2CCN(C(=O)CNS(=O)(=O)c3ccc(C)cc3)CC2)cc1,.,/,.,.,.,.
CN(C(=O)COc1coc(CN2CCN(c3ccccc3)CC2)cc1=O)c1ccccc1,/,/,/,13µM,.,.
Cc1ccc(NC(NC(=O)c2cccnc2)C(Cl)(Cl)Cl)cc1 (centres undefined),.,.,.,13.1µM,.,.
O=C(COC(=O)C1=COCCO1)Nc1ccc(OC(F)F)cc1,53.4,/,38.0,.,.,.
CCOC(=O)c1c(C)[nH]c(C(=O)COC(=O)c2ccc(O)cc2O)c1C,.,.,18.5,.,.,.
O=C(CN1CCN(Cc2ccccc2Cl)CC1)N/N=C/C=C/c1ccccc1[N+](=O)[O-],.,.,.,.,.,.
COc1ccccc1C1C(C(=O)c2cc3ccccc3o2)=C(O)C(=O)N1CCN(C)C (centres undefined),.,.,.,/,.,?
CN(C(=O)c1cccc(NC(=O)c2ccco2)c1)c1ccccc1,/,.,.,?,.,.
Cc1ccc(-c2c(C)c(-c3ccc(F)cc3)nc(N)c2C#N)o1,.,.,.,.[5.75 µM],.,28µM
O=C(O)c1ccc(Oc2ccc(C(F)(F)F)cn2)cc1,.,/,15.1,.,.,.
N/C(Cc1nc(-c2ccc(Cl)cc2)cs1)=N/O,39.5,.,41.4,.,.,.
O=C(NCc1ccc(Cl)cc1)C(=O)NCC1OCCCN1S(=O)(=O)c1cccs1 (centres undefined),.,.,.,.,.,.
CCOC(=O)C(=O)Nc1cccc(C(=O)OCC)c1,.,.,.,.,?,.
CC1CCc2c(sc(NC(=O)CSc3nc(N)cc(=O)[nH]3)c2C(N)=O)C1 (centres undefined),/,/,/,.,.,.
Cc1cccc2c1cnn2C(=O)Nc1ccccc1Cl,63,.,35,.,.,.
CC1=C(n2nnc([N+](=O)[O-])n2)C(c2cccnc2)C(C#N)=C(N)O1 (centres undefined),.,.,.,?,13µM,?
CC(C)(C)C1CCc2sc(-c3nnc(CCl)o3)cc2C1 (centres undefined),71.6,/,32.5,?,13.1µM,?
SMILES,Shiga toxin inh,NS1 function inh,Cycloheximide cs,Pf growth 96h,Pf growth 48h,Sm TGR block
COc1ccc(Cl)c(N2CCN(CCCNC(=O)Nc3ccc(C)cc3)CC2)c1,.,.,.,/,13.1µM,.
OCc1ccccc1OCCOc1ccc(Cl)c2cccnc12,.,/,27,.,.,.
O=C(Cc1ccc(Cl)cc1)Nc1ccccn1,.,.,36,.,.,.
O=[N+]([O-])c1nn(-c2ccc(Cl)cc2)n(O)c1=NCc1cccnc1,.,.,23,.,.,.
Cc1ccc(-c2nn(-c3ccc(F)cc3)cc2C(=O)NCC2CCCO2)cc1 (centres undefined),/,/,/,?,.,50.1µM
CCN(C(=O)CSc1nnc(NC2CCCCC2)s1)C1CCS(=O)(=O)C1 (centres undefined),.,.,.,/,?,.
Cc1oc2ncn(CC(C)C)c(=O)c2c1C(=O)NC(C)c1ccccc1 (centres undefined),/,/,/,/,/,.
Cc1cc(OCc2nnc(SC(C)C(=O)O)n2-c2ccccc2)ccc1Cl (centres undefined),/,?,.,?,.,.
N#CCC(=O)N/N=C/c1ccc(OCc2ccccc2)cc1,.,.,.,.,.,.
COc1cccc(NC(=O)C2CCN(C(=O)N3CC(C)Oc4ccccc43)CC2)c1 (centres undefined),/,/,/,/,/,.
Cc1ccc(-c2csc3ncn(CC(=O)NCC(c4ccco4)N4CCCC4)c(=O)c23)cc1 (centres undefined),/,/,/,?,.,.
C=CCNC(=S)Nc1cccc2ccccc12,.,.,.,.,.,.
C=C(C)COc1ccc(-c2ncnc(C(F)(F)F)c2-c2ccc(OC)cc2)c(O)c1,.,.,.,0.93µM,1.7µM,.
COc1cccc(-c2cn3c(n2)sc2cc(C(=O)NCCc4ccccc4)ccc23)c1,/,/,/,/,/,.
Cc1ccc(/C=C2\SC(=S)N(CCCC(=O)Nc3ccccn3)C2=O)cc1,.,.,.,10.4µM,?,.
O=C(CSc1n[nH]c(-c2ccco2)n1)Nc1ccc(F)cc1,.,.,.,.,.,.
CCC1=C(OC(=O)N(CC)CC)N2C(=O)OC(=NCC(=O)OC)[C@]2(C)[C@H]2C1=CC[C@H]1C(=O)N(CC)C(=O)[C@H]12,.,.,.,.,.,.
O=C(/C=C/c1ccco1)N1CCN(c2ccccc2)CC1,.,.,.,.,.,11µM
CCc1ccc2oc(C(=O)Nc3cc(C)ccc3C)cc(=O)c2c1,/,/,/,/,/,.
CCCCn1c(N)c(N(CC)C(=O)C2=COCCO2)c(=O)[nH]c1=O,/,/,/,.,.,.
O=C(CN1CCCN(Cc2ccc(F)cc2Cl)C1=O)NC1CCCC1,.,/,.,?,.,.
COc1cccc(N2C(=O)Nc3ccc(Br)cc3C2(O)C(=O)NCCCN(C)C)c1 (centres undefined),.,.,.,?,.,.
CSC1=NSC2=NC(=O)/C(=C/c3coc4ccccc4c3=O)C(=N)N12,47,.,.,.,.,.
Cc1ccc(S(=O)(=O)NCC(c2ccco2)S(=O)(=O)c2ccccc2)cc1 (centres undefined),/,/,/,?,.,0.398µM
CCCN1CCN(C(=O)c2noc3c2COc2ccc(C)cc2-3)CC1,54,.,17,.,.,5µM
CCOC(=O)c1c(C(F)(F)F)cc(-c2ccc(F)cc2)nc1C,.,.,.,?,.,.
O=C(O)/C=C/c1cn(-c2ccccc2)nc1-c1cc2ccccc2oc1=O,41.5,.,22.3,.,.,.
CCOc1ccc(CC(=O)Nc2nccs2)cc1,.,/,20,.,.,.
N#Cc1c(NC(=O)c2ccco2)sc2c1CCC2,.,.,.,?,?,.
COc1ccc(C(=O)Nc2ccccc2C(=O)Nc2ccccc2C(=O)O)cc1,/,.,29,.,.,.

# Bioassay records deposited in PubChem BioAssay by National Center for Advancing Translational Sciences (NCATS).
